69 molecules from ChEMBL document CHEMBL4513216, “Probing the Open Global Health Chemical Diversity Library for Multistage-Active Starting Points for Next-Generation Antimalarials” (ACS Infect Dis, 2020) can be followed below.

The campaign covered roughly 68,000 compounds. About 2,700 (4%) showed an effect of 50% or more. The entries come from a sample that favours strong results as a whole.

The subject of the test is Plasmodium berghei. As to the kind of experiment: Screen against P. berghei liver stage (PbLuc), transformed with Luciferase, at 2uM. In kind it is functional, HepG2. The settings on record: tested at 2 uM.
`Cn1cc(S(=O)(=O)NCc2ccsc2)cn1`: the INHIBITION is recorded as -18.65%.
Consider `Cc1cc(CN(C)C(=O)NC(C)Cc2ccco2)no1` (centres undefined), for which the INHIBITION was found to be 45.62%.
As for `CN1CCN(C2COC3(CCN(Cc4ccc(F)cc4)CC3)C2)CC1` (centres undefined), the figure is -0.38%; as for `COc1ccc(CCN2CCCC(CN(C)Cc3ccc(C)o3)C2)cc1` (centres undefined), 54.59%.
Take `O=C(c1nc(Cc2c[nH]c3ccccc23)no1)N1CCOCC1`: the INHIBITION was -33.88%.
In the case of `Cc1cn(CC(=O)Nc2cc(C(C)C)nn2C)cn1`, the INHIBITION was 5.93%.
As to `Cc1cnc(-c2nc(C3CCN(Cc4ccccc4O)CC3)no2)cn1`, the INHIBITION stood at -10.49%.
`CC(Sc1nnnn1C1CCOCC1)C(=O)NC1CCCCC1` (centres undefined): the INHIBITION was -33.07%.
Then `COC(=O)c1cccc(C(=O)N2CCN(C(=O)N(C)C)CC2(C)C)c1`, with 7.42%; and `CN1Cc2c(C(=O)NC3CCCCC3)ncn2-c2ccccc2S1(=O)=O`, with -2.38%.
For the molecule `Cc1nc(CN2C(=O)CC[C@@H]3[C@H]2CCN3C2CCOCC2)cs1`, the INHIBITION is given as -6.68%.
For `CN(C)CCn1c2c(ccc1=O)CCN(Cc1cnn(C)c1)CC2`, the INHIBITION is reported as 19.16%.
Turning to `CCN(C)C(=O)c1cc(-c2cn(C(C)C)cn2)n2ccccc12`, the INHIBITION came out at 73.98%.
Then `Cn1cccc1C(=O)NS(=O)(=O)c1cnn(-c2ccccc2F)c1`, with 25.21%.
Then `Cc1nc(C2CCCN(C(=O)c3ccc(Cl)cn3)C2)no1` (centres undefined), with -29.54%; and `COCCNC(=O)C(C)N1CCN(C)CC1` (centres undefined), with 7.9%; and `CN1CCC(N(C)CCC(=O)N2CCC(CCc3ccccc3)CC2)C1` (centres undefined), with 66.79%.
`CCN(CC)CCNC(=O)CCc1c(C)nn(-c2ccc(Cl)cc2)c1C`: the INHIBITION is given as 36.85%.
With `NC(=O)CN(CC(=O)NCCc1c(F)cccc1F)C1CCCC1`, the INHIBITION is 14.21%.
Take `Cc1cccc(N2CC3(COCCN(c4ccncn4)C3)OCC2=O)c1` (centres undefined): the INHIBITION is given as 7.33%.
As for `COc1ccccc1[C@@H]1CN(Cc2cnn(C)c2C)C[C@H]1C(=O)O`, the figure is 0.12%.
As for `Cc1ccc(CN2CC[C@H]3O[C@@H](C(=O)N4CCCO4)CC[C@H]32)s1`, the figure is -25.79%; as for `CN(Cc1c(F)cccc1Cl)C(=O)Cn1cnc(C#N)n1`, -6.73%.
As for `O=C(NCCCn1nc2ccccn2c1=O)NC(C1CC1)C1CC1`, the figure is -35.46%.
With `CC(=O)N(Cc1noc(C)n1)C1CCN(Cc2ccccn2)C1` (centres undefined), the INHIBITION amounted to 6.31%.
As for `Cc1oc(-c2ccsc2)nc1CN1CC[C@@H]2CCCC[C@H]2C1`, the figure is 54.49%; as for `CCC1=NC(SCC(=O)c2ccccc2)c2cc(CC)sc2N1` (centres undefined), 63.79%.
Then `N#Cc1c(-c2ccccc2)csc1N`, with 30.76%.
Then `COCCn1cnc(-c2cc(C(=O)NC(C)C)c3ccccn23)c1`, with 1.48%; and `O=c1ccc2c(n1CC1CC1)CCC(NCc1cccs1)C2` (centres undefined), with -26.76%.
As for `COCc1cnc2n1CCN(C(=O)C1=CCCCC1)C2C` (centres undefined), the INHIBITION is 11.55%.
Then `NC(=O)CC1CCN(C(=O)c2cnc(-c3ccccc3F)s2)CC1`, with 20.76%; and `COC1CCN(C(=O)c2csc(-c3ccccc3F)n2)CC1`, with 10.91%; and `CC(=O)Nc1ccc(CNCc2ccc(CS(C)(=O)=O)cc2)cc1`, with -1.53%.
For the molecule `CCCSc1ccccc1NC(=O)N1CCN(C(=O)c2ccc[nH]2)CC1`, the INHIBITION came out at 65.76%.
Turning to `CCn1c(NCc2ccccc2)nc2c(C)nn(C)c2c1=O`, the INHIBITION was -1.65%.
As to `CCOC(=O)c1ccccc1NC(=O)CN(C)Cc1ccccc1Cl`, the INHIBITION is reported as 16.25%.
As for `CS(=O)(=O)Cc1ccc(NC(=O)c2cccnc2)cc1F`, the figure is -35.1%.
As for `COc1cc(C(=O)N2CCC(c3n[nH]c(C4CC4)n3)CC2)ccc1C`, the figure is 10.5%; as for `Cc1cccc(N2CC3(CCN(c4nncs4)C3)CC2=O)c1` (centres undefined), 5.77%; as for `N#Cc1ccc(N2CCC(OC3CCOCC3)CC2)cc1Cl`, 26.51%.
Then `Cn1cc(N2CCN(c3ccc(C#N)c(Cl)c3)CC2=O)cn1`, with 52.3%.
For the molecule `CCN(C)c1ncc2c(c1C(=O)O)CCN(C1CCOC1)C2` (centres undefined), the INHIBITION amounted to 54.13%.
Consider `CNc1cncc(C2CCN(C(=O)c3coc(C)n3)CC2)n1`, for which the INHIBITION worked out at -16.56%.
Then `NCc1cn(CC2CCCN(C(=O)CC3=CCCCC3)C2)nn1` (centres undefined), with 16.72%.
As for `O=C(NCc1nnc2ccccn12)N1CCOC(c2cccs2)C1` (centres undefined), the INHIBITION was 50.46%.
In the case of `Cc1cn(CC(=O)Nc2cc(C(C)(C)C)nn2C)cn1`, the INHIBITION is 53.66%.
For `CC(C)C1CN(c2cccc(C#N)n2)CCCN1Cc1ccc(F)cc1` (centres undefined), the INHIBITION was found to be 8.26%.
As to `CCOc1cccc2c1OCC(=O)N(c1ccc3c(c1)OCO3)C2`, the INHIBITION came to 25.73%.
For `COc1c(C2CCCN2Cc2nc(C3CC3)no2)c(C)nn1C` (centres undefined), the INHIBITION came to -13.46%.
In the case of `Cc1ccc(-n2cc3[nH]c(=O)[nH]n3c2=O)cc1`, the INHIBITION was -15.37%.
As to `CC(=O)N1CCC(Cc2nccnc2-c2c(C)n[nH]c2C)C1` (centres undefined), the INHIBITION is 26.14%.
Turning to `COc1ccc(C)cc1CN1CCn2cccc2C1C` (centres undefined), the INHIBITION was 23.27%.
Then `Fc1ccc(OCCNC2CCN(Cc3ccncc3)CC2)c(F)c1`, with 4.19%; and `CCC(=O)Nc1cc(Cl)ccc1C(=O)N(C)Cc1noc(CC)n1`, with 1.1%.
For `CN(Cc1ccoc1)C(=O)C1CC(=O)N(Cc2ccncc2)C1` (centres undefined), the INHIBITION came to 10.91%.
Then `N#Cc1cccc(N2CC3(CCN(C(=O)c4ccnnc4)C3)CC2=O)c1` (centres undefined), with 25.24%.
In the case of `CCN(CC)c1ccc(C(=O)N2C[C@H]3CC[C@@H](C2)N(CCOC)C3)cc1`, the INHIBITION came out at -34.04%.
As for `Cc1noc(C)c1S(=O)(=O)N(CC(N)=O)CC(C)C`, the figure is 23.08%; as for `COCCSCC(=O)NCc1ccnc(N(C)C)c1`, 50.61%.
Take `Cc1cc(C(=O)N2CCN(Cc3ccsc3)CC2)c(C)n1C1CC1`: the INHIBITION stood at 53.58%.
For `CCc1nn(C)c(CC)c1CNC(=O)Nc1cccc2c1CCN2C`, the INHIBITION is -1.56%.
As to `N#Cc1cccc(NC(=O)N(CC(F)F)C2CC2)c1`, the INHIBITION was -73.45%.
In the case of `COc1cccc(C(O)CN2CCN(C(=O)c3ccsc3)CC2)c1` (centres undefined), the INHIBITION is on record as 38.49%.
Then `CCc1nc(C2CCCN2C(=O)CCc2c(C)noc2Cl)no1` (centres undefined), with 51.94%; and `Cc1nn(C)c(C)c1C1CCCN1Cc1nc(C2CC2)no1` (centres undefined), with -38.96%.
Then `O=C(COc1cccnc1)NCc1nncn1C1CCCCC1`, with 57.75%; and `O=C(NCc1cncc2c1CCN(C1CCOCC1)C2)c1ccno1`, with 36.06%; and `COCc1cnc2n1CCN(C(=O)c1cc3ccccc3o1)C2C` (centres undefined), with -29.49%.
